Measurements: PubChem BioAssay (NCATS)
Inconclusive results are not listed. Active and inactive are the calls of the source. Unless noted, calls follow the shape of the dose curve; as a rule, active = well fitted curve in the direction sought with a large enough effect; inconclusive = small, poorly fitted or top-dose-only effect, or another doubt; inactive = no such curve, though single readings can be large; an effect the other way counts as inactive or inconclusive.

Tests used:
[1] = target: Cytochrome P450 3A4 (Homo sapiens) (UniProt P08684); experiment: qHTS Assay for Inhibitors and Substrates of Cytochrome P450 3A4 (AID 884); also: % is scaled to controls: 0 for no effect and ±100 for the full control effect; nearly all actives have a fitted effect of over 50% in size
Outline: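 Luminescent readout of luciferin produced by CYP3A4 (20 nM) dealkylation of Luciferin-PPXE, 25 uM (its KM). NADPH-driven reaction ran 60 min at RT after 10 min compound preincubation; data scaled to 57 uM ketoconazole as 100% inhibition.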

[2] = Confirmation and Secondary Assay for Modulators of Hemoglobin Beta Chain Splicing at IVS2 654 locus (AID 910);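 also: per-well total GFP intensity by laser scanning cytometry after 2-day treatment; % of control where 0% means no effect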
Outline: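 HeLa cells stably carrying EGFP interrupted by mutant beta-globin IVS2-654 intron (CMV-driven) were treated with compound for 2 days at 37C; corrected splicing was scored as total peak GFP intensity per well (488 nm excitation, 500-520 nm emission).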

[3] = Confirmation and Secondary Assay for Modulators of Hemoglobin Beta Chain Splicing at IVS2 705 locus (AID 930);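 also: HeLa cells stably expressing the EGFP-705 splicing reporter; % of control where 0% means no effect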
Outline: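 Restored EGFP fluorescence after 2-day compound exposure reports splicing correction in IVS2-705 EGFP reporter HeLa cells; positive control was 500 nM splice-blocking PNA oligo. Signal measured as well total peak GFP intensity (488 nm excitation).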

[4] = qHTS Assay for Lipid Storage Modulators (AID 1519; calls by dose curve; as to activity change, negative = inhibition: % is scaled to controls: 0 for no effect and ±100 for the full control effect); conditions: Drosophila S3 cells, BODIPY lipid droplet/cell ratio, laser cytometry, cells loaded with oleic acid; for activity change, negative = inhibition: at 57.5 µM (top of the series)
Outline: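 Cells seeded at 5,000 per well were treated with compounds over a concentration series and loaded with oleic acid (400 uM, as added). Lipid droplet fluorescence (488 nm excitation, 500-530 nm channel) was read by laser-scanning cytometry and normalized to 20 uM Triacsin C.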

[5] = target: Ubiquitin carboxyl-terminal hydrolase 1 (Homo sapiens) (UniProt O94782); experiment: Inhibitors of USP1/UAF1: Pilot qHTS (AID 504865);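 also: rhodamine fluorescence freed from ubiquitin-rhodamine substrate followed over time; top concentration of the series differs between compounds; % is scaled to controls: 0 for no effect and ±100 for the full control effect; nearly all actives have a fitted effect of over 35% in size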
Outline: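 1nM USP1/UAF1 + cpd, 15 min RT; start w/ Ub-Rho 150nM final; kinetic FL 480/540 nm, 6 reads q60 s. Buffer 50mM HEPES pH 7.8, 0.5mM EDTA, 1mM TCEP, 0.01% Tween-20, 0.1 mg/ml BSA.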

[6] = qHTS assay for small molecule antagonists of peroxisome proliferator-activated receptor delta signaling (AID 588535); conditions: HEK293T PPARd-UAS-bla, beta-lactamase FRET ratio, 18 h; 460 nm channel;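 also: cells co-treated with a PPAR-delta agonist as stimulator during compound exposure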
Outline: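 Compounds tested in titration on PPAR-delta-UAS-bla HEK293T cells grown in charcoal/dextran-stripped serum (2%); beta-lactamase activity read via CCF4 emission at 460 and 530 nm.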

[7] = target: Peroxisome proliferator-activated receptor gamma (Homo sapiens) (UniProt P37231); experiment: qHTS assay for small molecule agonists of peroxisome proliferator-activated receptor gamma signaling (AID 588536; active = well fitted curve in the direction sought with a large enough effect in the signal ratio, with a control signal flat, not every such curve was filed as active; the % refers to the signal ratio;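 also: 0% = DMSO basal wells and 100% = rosiglitazone at 2 µM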)
Outline: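 This is an agonist-mode beta-lactamase reporter assay in HEK293 PPAR-gamma-UAS-bla cells with 1% charcoal/dextran FBS. Compound titrations ran 16 h at 37 C before CCF4 detection. EC50 and efficacy are Hill fits scaled to 2 uM rosiglitazone (100%) and DMSO basal.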

[8] = target: Vitamin D3 receptor (Homo sapiens) (UniProt P11473); experiment: qHTS assay for small molecule antagonists of vitamin D receptor signaling (AID 588541; calls by dose curve;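 also: receptor activated by calcitriol during compound treatment; % is scaled to controls: 0 for no effect and ±100 for the full control effect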)
Outline: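 VDR-UAS-bla HEK293T cells (2000/well, 2% charcoal-stripped FBS) were treated with titrated compounds plus 1-alpha,25-dihydroxyvitamin D3 (50 nM or 3 nM final) for 16 h at 37 C. CCF4 beta-lactamase fluorescence was read; Hill fits gave IC50.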

[9] = qHTS assay for small molecule agonists of retinoid X receptor alpha signaling (AID 588544); conditions: HEK293T RXRa-UAS-bla, beta-lactamase reporter, 18 h; 530 nm emission
[10] = qHTS assay for small molecule antagonists of retinoid X receptor alpha signaling (AID 588546; active = well fitted inhibition curve with a large enough effect in the signal ratio, with a control signal flat, not every such curve was filed as active; the % refers to the signal ratio;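 also: cells stimulated with 9-cis-retinoic acid as agonist; % is scaled to controls: 0 for no effect and ±100 for the full control effect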); conditions: HEK293T RXRa-UAS-bla, beta-lactamase ratio, antagonist mode; measured here: W530 green channel, cytotoxicity proxy
Outline: (§1)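 Beta-lactamase reporter inhibition, read as CCF4 fluorescence ratio (ex 405, em 460/530 nm) after 2 h at RT. HEK293T UAS-bla cells, 2500/well, were stimulated with 9-cis-RA at 500 or 100 nM final alongside test compound for 18 h at 37 C.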

[11] = target: Retinoic acid receptor RXR-alpha (Homo sapiens) (UniProt P19793); experiment: as above; conditions: HEK293T RXRa-UAS-bla, beta-lactamase ratio, antagonist mode
Outline: as §1

[12] = qHTS assay for small molecule activators of the p53 signaling pathway (AID 651743; active = well fitted activation curve with a large enough effect in the signal ratio, not every such curve was filed as active; the % refers to the signal ratio; also: % of control where 0% means no effect); conditions: HCT-116 p53RE-bla, beta-lactamase FRET ratio, 16 h; activation: stronger effect = higher value
Outline: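 Here HCT-116 cells with an integrated p53-responsive beta-lactamase gene were incubated with compounds (16 hours, 37 C) after a 5-hour plating period; beta-lactamase activity was detected as fluorescence intensity via B/G FRET substrate.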

[13] = qHTS assay for environmental chemicals that activate the Aryl hydrocarbon Receptor (AhR) signaling pathway (AID 651777); conditions: 1A2-DRE human hepatoma cells, luciferase, 24 h; activation: stronger effect = higher value; also: % of control where 0% means no effect; nearly all actives have a fitted effect of over 15% in size
Outline: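 Luminescence (One-Glo, 30 min, room temperature) reports AhR-driven luciferase in stably transfected human hepatoma cells bearing DRE and CYP1A2 promoter. Cells (1,200/well) were treated with compound for 24 hr at 37 C in qHTS format.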

[14] = target: Peroxisome proliferator-activated receptor alpha (Homo sapiens) (UniProt Q07869); experiment: qHTS assay for small molecule agonists of the peroxisome proliferator-activated receptor alpha (PPARalpha) signaling pathway (AID 651778); conditions: PathHunter PPARalpha complementation, chemiluminescence, 6 h; stronger effect = higher value; also: % of control where 0% means no effect
Outline: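 Cells plated at 2,000/well and held overnight at 37 C, 5% CO2, then compound added by pin tool for 6 hr; after PathHunter detection reagent and 60 min at room temperature, chemiluminescence from enzyme complementation was read.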

[15] = qHTS assay for small molecule agonists of the antioxidant response element (ARE) signaling pathway measured by Nrf2-dependant transcriptional activity - cell viability counter screen (AID 720653; active = well fitted curve in the direction sought with a large enough effect in the repeat runs; an effect the other way counts as inactive or inconclusive; also: % is scaled to controls: 0 for no effect and ±100 for the full control effect); conditions: ARE-bla HepG2 viability, CellTiter-Glo ATP luminescence, 16 h; stronger effect = lower value
Outline: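 ARE-bla HepG2 cells (2,000/well) rested 5 hrs at 37C/5% CO2, then exposed to compounds in DMSO for 16 hrs. Viability was read in the same wells as intracellular ATP by luminescence, 30 min at room temperature after reagent addition.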

[16] = qHTS assay for cell viability of HEK293 cells (AID 743288); conditions: ATP luminescence (CellTiter-Glo), 18 h; max response: stronger effect = lower value; also: % is scaled to controls: 0 for no effect and ±100 for the full control effect; nearly all actives have a fitted effect of over 50% in size
Outline: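 ATP luminescence (CellTiter-Glo) reports metabolically competent cell number after parental HEK293 cells, 2,000/well, were treated with DMSO-dissolved compounds for 18 h at 37 C; reagent incubation 30 min, room temperature.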

[17] = qHTS assay for cell viability of the p53RE-bla HCT-116 cell line (AID 743292); also: % is scaled to controls: 0 for no effect and ±100 for the full control effect; nearly all actives have a fitted effect of over 55% in size
Outline: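 ATP-based luminescent viability (CellTiter-Glo, 30 min RT) after 16 h compound treatment at 37 C of p53RE-bla HCT-116 cells, seeded at 4,000 cells/well and rested 5 h before dosing.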

[18] = target: Nuclear receptor subfamily 1 group I member 2 (Rattus norvegicus) (UniProt Q9R1A7); experiment: qHTS assay for small molecule activators of the rat pregnane X receptor (rPXR) signaling pathway (AID 651751; call rule not given here; also: 0% is about no effect); conditions: rPXR reporter cells, luciferase (One-Glo), 24 h
[19] = measured here: cell count channel max response
[20] = measured here: lipid channel max response

Sequence of Peroxisome proliferator-activated receptor alpha (Homo sapiens) (Q07869 whole entry, looked up): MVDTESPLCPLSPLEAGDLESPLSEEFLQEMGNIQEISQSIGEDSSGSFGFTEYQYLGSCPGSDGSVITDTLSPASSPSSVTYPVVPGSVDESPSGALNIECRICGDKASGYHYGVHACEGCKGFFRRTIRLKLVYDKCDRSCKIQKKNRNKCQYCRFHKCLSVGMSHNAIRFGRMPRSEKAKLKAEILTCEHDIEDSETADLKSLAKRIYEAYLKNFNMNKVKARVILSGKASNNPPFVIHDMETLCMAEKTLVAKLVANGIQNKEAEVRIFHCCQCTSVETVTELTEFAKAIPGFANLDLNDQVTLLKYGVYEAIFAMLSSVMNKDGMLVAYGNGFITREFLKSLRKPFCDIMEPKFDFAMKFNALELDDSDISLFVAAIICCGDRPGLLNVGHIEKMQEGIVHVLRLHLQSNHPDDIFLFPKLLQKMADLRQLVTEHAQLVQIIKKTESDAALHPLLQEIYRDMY
Sequence of Vitamin D3 receptor (Homo sapiens) (P11473 whole entry, looked up): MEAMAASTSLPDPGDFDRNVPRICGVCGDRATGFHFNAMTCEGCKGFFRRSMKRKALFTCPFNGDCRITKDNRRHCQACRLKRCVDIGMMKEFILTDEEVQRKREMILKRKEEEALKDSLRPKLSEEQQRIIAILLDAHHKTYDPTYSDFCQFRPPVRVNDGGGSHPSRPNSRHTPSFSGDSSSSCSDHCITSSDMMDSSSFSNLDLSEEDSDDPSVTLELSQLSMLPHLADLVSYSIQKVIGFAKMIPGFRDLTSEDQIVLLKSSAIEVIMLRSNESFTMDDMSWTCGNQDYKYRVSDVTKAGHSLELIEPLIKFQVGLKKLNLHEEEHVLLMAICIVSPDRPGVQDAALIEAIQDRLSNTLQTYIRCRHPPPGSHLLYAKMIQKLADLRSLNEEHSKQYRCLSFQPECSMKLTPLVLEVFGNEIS
Sequence of Nuclear receptor subfamily 1 group I member 2 (Rattus norvegicus) (Q9R1A7 whole entry, looked up): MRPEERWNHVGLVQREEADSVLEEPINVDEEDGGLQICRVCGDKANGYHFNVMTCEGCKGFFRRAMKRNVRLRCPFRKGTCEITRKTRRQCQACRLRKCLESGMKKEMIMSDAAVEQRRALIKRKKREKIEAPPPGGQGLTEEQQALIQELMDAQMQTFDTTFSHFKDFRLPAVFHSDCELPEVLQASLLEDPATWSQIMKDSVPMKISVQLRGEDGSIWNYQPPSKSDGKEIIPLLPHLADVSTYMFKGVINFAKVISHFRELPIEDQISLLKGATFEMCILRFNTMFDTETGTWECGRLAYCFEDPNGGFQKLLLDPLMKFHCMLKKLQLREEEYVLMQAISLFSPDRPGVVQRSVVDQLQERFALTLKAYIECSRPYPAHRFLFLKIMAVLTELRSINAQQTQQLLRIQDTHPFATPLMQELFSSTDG
Sequence of Cytochrome P450 3A4 (Homo sapiens) (P08684 whole entry, looked up): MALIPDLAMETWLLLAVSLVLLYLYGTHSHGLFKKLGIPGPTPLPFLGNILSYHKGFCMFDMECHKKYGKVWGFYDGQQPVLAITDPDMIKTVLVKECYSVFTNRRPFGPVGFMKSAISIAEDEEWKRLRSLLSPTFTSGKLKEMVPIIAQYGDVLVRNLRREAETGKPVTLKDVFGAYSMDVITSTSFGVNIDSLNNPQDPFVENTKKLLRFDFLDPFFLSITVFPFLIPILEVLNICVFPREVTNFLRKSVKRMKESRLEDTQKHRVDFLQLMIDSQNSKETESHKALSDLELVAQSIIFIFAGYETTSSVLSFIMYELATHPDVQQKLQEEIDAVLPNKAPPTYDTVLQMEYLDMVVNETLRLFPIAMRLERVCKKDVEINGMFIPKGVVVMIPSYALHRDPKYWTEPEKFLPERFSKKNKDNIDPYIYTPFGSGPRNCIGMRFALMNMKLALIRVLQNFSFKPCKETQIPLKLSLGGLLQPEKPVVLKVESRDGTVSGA
Sequence of Peroxisome proliferator-activated receptor gamma (Homo sapiens) (P37231 whole entry, looked up): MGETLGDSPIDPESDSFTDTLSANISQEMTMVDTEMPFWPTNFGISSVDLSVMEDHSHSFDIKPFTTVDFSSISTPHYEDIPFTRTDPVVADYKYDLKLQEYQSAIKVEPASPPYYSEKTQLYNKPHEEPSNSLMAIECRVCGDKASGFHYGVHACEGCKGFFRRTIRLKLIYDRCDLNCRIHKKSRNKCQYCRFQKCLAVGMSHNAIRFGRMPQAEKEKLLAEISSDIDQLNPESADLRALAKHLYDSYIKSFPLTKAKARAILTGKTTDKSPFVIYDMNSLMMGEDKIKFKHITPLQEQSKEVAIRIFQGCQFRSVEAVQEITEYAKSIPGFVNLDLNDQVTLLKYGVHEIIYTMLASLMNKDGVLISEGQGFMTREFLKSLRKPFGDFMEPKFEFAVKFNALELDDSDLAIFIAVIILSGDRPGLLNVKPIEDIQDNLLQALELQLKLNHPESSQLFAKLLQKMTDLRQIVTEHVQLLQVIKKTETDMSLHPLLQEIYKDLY
Sequence of Retinoic acid receptor RXR-alpha (Homo sapiens) (P19793 whole entry, looked up): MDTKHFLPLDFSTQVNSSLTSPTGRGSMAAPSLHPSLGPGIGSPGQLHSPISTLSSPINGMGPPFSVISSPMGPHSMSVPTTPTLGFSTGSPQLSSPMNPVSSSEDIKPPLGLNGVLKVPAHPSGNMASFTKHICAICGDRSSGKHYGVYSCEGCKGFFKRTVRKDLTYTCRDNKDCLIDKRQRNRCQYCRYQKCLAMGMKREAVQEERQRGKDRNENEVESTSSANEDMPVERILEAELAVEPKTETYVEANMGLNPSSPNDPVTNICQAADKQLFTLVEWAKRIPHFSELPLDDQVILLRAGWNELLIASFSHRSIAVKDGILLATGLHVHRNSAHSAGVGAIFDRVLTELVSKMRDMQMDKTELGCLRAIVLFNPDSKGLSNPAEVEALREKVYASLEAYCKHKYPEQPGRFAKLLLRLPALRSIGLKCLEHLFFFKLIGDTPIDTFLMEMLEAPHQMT
Sequence of Ubiquitin carboxyl-terminal hydrolase 1 (Homo sapiens) (O94782 whole entry, looked up): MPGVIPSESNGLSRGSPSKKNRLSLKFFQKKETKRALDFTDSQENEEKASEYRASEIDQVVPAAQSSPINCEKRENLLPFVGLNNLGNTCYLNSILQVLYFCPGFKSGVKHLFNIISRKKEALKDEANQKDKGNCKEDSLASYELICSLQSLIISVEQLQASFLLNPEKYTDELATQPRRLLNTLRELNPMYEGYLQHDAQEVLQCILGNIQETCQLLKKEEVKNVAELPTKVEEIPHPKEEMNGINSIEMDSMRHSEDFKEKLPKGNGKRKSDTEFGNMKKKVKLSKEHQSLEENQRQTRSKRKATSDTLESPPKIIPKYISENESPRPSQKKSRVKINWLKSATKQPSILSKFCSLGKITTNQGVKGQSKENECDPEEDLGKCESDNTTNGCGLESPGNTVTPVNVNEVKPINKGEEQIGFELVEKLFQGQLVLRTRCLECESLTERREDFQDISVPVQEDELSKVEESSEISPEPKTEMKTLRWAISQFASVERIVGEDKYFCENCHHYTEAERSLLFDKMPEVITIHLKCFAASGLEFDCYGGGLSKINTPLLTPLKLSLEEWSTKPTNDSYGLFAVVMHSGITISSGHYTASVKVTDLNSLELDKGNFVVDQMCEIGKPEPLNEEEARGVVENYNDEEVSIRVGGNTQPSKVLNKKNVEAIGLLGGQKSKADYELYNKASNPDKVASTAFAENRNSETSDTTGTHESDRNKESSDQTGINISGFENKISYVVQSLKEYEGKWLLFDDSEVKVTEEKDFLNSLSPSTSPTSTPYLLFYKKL

Row | SMILES | Potency [1] | Potency [2] | Potency [3] | activity change, negative = inhibition [4] | max response [4, 19] | max response [4, 20] | Potency [5] | max response [6] | outcome [7] | outcome [8] | max response [9] | max response [10] | max response [11] | activation [12] | activation [13] | max response [14] | max response [15] | max response [16] | Potency [17] | max response [18]
1 | CNC(=O)Oc1cccc2c1OC(C)(C)O2 | inactive | inactive | inactive | 5.39% (inactive) | 18% | 22.8% | inactive | 28.5% | inactive | inactive | -5.16% | -10.6% | -16.4% (inactive) | 0.009% (inactive) | 1.33% (inactive) | -1.3% (inactive) | -5.36% (inactive) | -19.8% (inactive) | inactive | 2.1% (inactive)
2 | CNC(=O)Oc1ccccc1OC(C)C | – | inactive | inactive | 5.74% (inactive) | 11.3% | 18.3% | inactive | 17.8% | inactive | inactive | -0.248% | -6.53% | -31.5% (inactive) | – | -1.13% (inactive) | 0.062% (inactive) | -4.9% (inactive) | -6.22% (inactive) | inactive | -0.132% (inactive)
3 | CC(C)N1C(=O)c2ccccc2NS1(=O)=O | inactive | inactive | inactive | 2.96% (inactive) | 13.1% | 17.2% | inactive | 55.3% | inactive | inactive | -6.21% | -4.57% | 0.0964% (inactive) | 2.08% (inactive) | – | -0.187% (inactive) | 7.65% (inactive) | -4.24% (inactive) | inactive | -1.76% (inactive)
4 | NC(CO)Cc1ccccc1 (configuration not stated) | inactive | inactive | inactive | 8.6% (inactive) | 17.3% | 29% | inactive | – | – | – | – | – | – | – | – | – | – | – | – | –
5 | CC1CC2CC(=O)C3CCCN4CCCC2[C@]34C1 (some centres not stated) | inactive | inactive | inactive | 3.72% (inactive) | 9.37% | 11.3% | inactive | – | – | – | – | – | – | – | – | – | – | – | – | –
6 | CC(=O)OC1CC[C@]2(C)C(CCC3C2CC[C@]2(C)C(C4=CC(=O)OC4)C(OC(C)=O)CC32O)C1 (some centres not stated) | inactive | inactive | inactive | 6.45% (inactive) | 1.24% | 14.6% | inactive | – | – | – | – | – | – | – | – | – | – | – | – | –
7 | COc1nc(NC(C)C)nc(NC(C)C)n1 | – | inactive | inactive | 2.18% (inactive) | -5.5% | -2.96% | inactive | 7.33% | inactive | inactive | 21.4% | -4.65% | -8.1% (inactive) | -5.88% (inactive) | -1.56% (inactive) | -3.74% (inactive) | 5.54% (inactive) | -7.69% (inactive) | inactive | -2.09% (inactive)
